Laboratory results published in the antibiotic and cytotoxicity screens of Wong et al. (2023).
Out of some 39,000 compounds screened, about 1,500 (3.8%) were called active. This is one part of a sample in which actives are shown more often than they occur.

test system: HSkMC (human skeletal muscle cells); assay: cytotoxicity call (relative viability < 0.9); settings: 10 µM

Row | Compound | cytotoxicity call
1 | Cc1ccc(S(=O)(=O)N(C)C[C@H]2OCCCC[C@@H](C)Oc3ccc(NC(=O)Nc4ccc(F)cc4)cc3C(=O)N([C@@H](C)CO)C[C@H]2C)cc1 | inactive
2 | C[C@H](CO)N1C[C@H](C)[C@@H](CN(C)Cc2ccc3c(c2)OCO3)Oc2ccc(NC(=O)Cn3cnnn3)cc2CC1=O | inactive
3 | Cc1noc(C)c1NC(=O)N(C)C[C@H]1Oc2ccc(NS(=O)(=O)c3cccs3)cc2CC(=O)N([C@@H](C)CO)C[C@@H]1C | inactive
4 | COc1ccc2c3c(n(c2c1)C)[C@@H](CO)N(Cc1cc(cc(c1)OC)OC)C[C@]13CCN(CC1)C(=O)CN1CCOCC1 | inactive
5 | COCCNC(=O)C[C@@H]1CC[C@H]2[C@@H](COc3ccc(NC(=O)Nc4cccc(F)c4)cc3C(=O)N2C)O1 | inactive
6 | C[C@H]1CN([C@@H](C)CO)C(=O)c2cc(C#Cc3ccccc3F)cnc2O[C@H]1CN(C)C(=O)Cc1cccnc1 | inactive
7 | C[C@H]1CN([C@@H](C)CO)C(=O)c2cccc(NC(=O)c3ccc(-c4nccs4)cc3)c2O[C@@H]1CN(C)Cc1ccccc1 | inactive
8 | COc1ccc(NC(=O)N(C)C[C@@H]2OCCCC[C@H](C)Oc3ccc(NC(=O)Nc4c(C)noc4C)cc3C(=O)N([C@@H](C)CO)C[C@H]2C)cc1 | inactive
9 | Cc1ccc2c(c1)c1nc3ccccc3nc1n2Cc1ccccc1 | inactive
10 | COc1cc(OC)cc(C(=O)Nc2nc(-c3ccc4c(c3)CCN4C(=O)CN3CCOCC3)cs2)c1 | inactive
11 | COc1ccc(S(=O)(=O)Nc2ccc3c(c2)CC(=O)N([C@@H](C)CO)C[C@@H](C)[C@@H](CN(C)Cc2ccncc2)O3)cc1 | inactive
12 | C[C@H]1CN([C@@H](C)CO)C(=O)Cc2cc(NC(=O)Nc3ccc(C(F)(F)F)cc3)ccc2O[C@@H]1CN(C)C(=O)Nc1ccc(C(F)(F)F)cc1 | inactive
13 | COc1ccc(S(=O)(=O)Nc2ccc3c(c2)C(=O)N([C@@H](C)CO)C[C@H](C)[C@@H](CN(C)Cc2ccc(-c4ccccc4)cc2)O3)cc1 | inactive
14 | C[C@H]1CN([C@@H](C)CO)S(=O)(=O)c2ccc(C#Cc3ccncc3)cc2O[C@@H]1CN(C)C(=O)C1CCCCC1 | inactive
15 | COc1cccc(S(=O)(=O)N(C)C[C@@H]2OCc3cn(nn3)CCCC(=O)N([C@H](C)CO)C[C@@H]2C)c1 | inactive
16 | C[C@@H]1CN([C@H](C)CO)C(=O)c2cc(NC(=O)C3CC3)ccc2O[C@H]1CN(C)S(=O)(=O)c1cccs1 | inactive
17 | COc1ccc(CN(C)C[C@H]2OCCCC[C@H](C)Oc3ccc(NS(=O)(=O)c4ccc(OC)cc4)cc3C(=O)N([C@H](C)CO)C[C@@H]2C)cc1 | inactive
18 | C[C@@H]1CCCCO[C@H](CN(C)S(=O)(=O)c2cn(C)cn2)[C@@H](C)CN([C@@H](C)CO)C(=O)c2cc(NC(=O)Nc3ccc(C(F)(F)F)cc3)ccc2O1 | inactive
19 | O=C(C[C@@H]1CC[C@H](NS(=O)(=O)c2ccc(F)cc2)[C@H](CO)O1)NCc1ccc(Cl)c(Cl)c1 | inactive
20 | O=C(C[C@@H]1CC=CC[C@H](NC(=O)OCC2c3ccccc3-c3ccccc32)C(=O)OC[C@H](Cc2ccccc2)NC1=O)N[C@@H](CO)Cc1ccccc1 | inactive
21 | Cc1ccc(S(=O)(=O)Nc2ccc3c(c2)CC(=O)N([C@H](C)CO)C[C@@H](C)[C@@H](CN(C)Cc2ccc(-c4ccccc4)cc2)O3)cc1 | active
22 | C[C@@H]1CN([C@H](C)CO)C(=O)c2cc(NC(=O)Nc3ccc(C(F)(F)F)cc3)ccc2O[C@@H]1CN(C)S(=O)(=O)c1ccc(Cl)cc1 | active
23 | C[C@H](CO)N1C[C@H](C)[C@@H](CN(C)C(=O)Nc2cccc3ccccc23)Oc2ccc(NC(=O)Nc3ccccc3)cc2CC1=O | active

Row | Compound | cytotoxicity call
24 | COCC(=O)Nc1ccc2c(c1)OC[C@@H](C)N(C(=O)Cc1ccccn1)C[C@@H](C)[C@H](OC)CN(C)C2=O | inactive
25 | COc1ccc(NC(=O)Nc2ccc3c(c2)C(=O)N([C@H](C)CO)C[C@H](C)[C@H](CN(C)Cc2ccc(C(=O)O)cc2)OCCCC[C@H](C)O3)cc1 | inactive
26 | CC(C)NC(=O)Nc1cccc2c1O[C@H](CN(C)S(=O)(=O)c1ccccc1)[C@H](C)CN([C@H](C)CO)C2=O | inactive
27 | CC(C)NC(=O)Nc1ccc2c(c1)CC(=O)N([C@@H](C)CO)C[C@@H](C)[C@@H](CN(C)S(=O)(=O)c1cn(C)cn1)O2 | inactive
28 | Cc1ccc(S(=O)(=O)Nc2ccc3c(c2)CC(=O)N([C@@H](C)CO)C[C@@H](C)[C@@H](CN(C)Cc2ccc(C(F)(F)F)cc2)O3)cc1 | active
29 | C[C@H]1CN([C@@H](C)CO)C(=O)c2cccc(NC(=O)Nc3ccc(C(F)(F)F)cc3)c2O[C@H]1CN(C)S(=O)(=O)c1ccc(F)cc1 | inactive
30 | Oc1ccc(F)c2ccccc12 | inactive
31 | c1ccc(Cn2c(-c3ccc(OC[C@H](C4CCNCC4)n4c(-c5ccccc5)nc5ccccc54)cc3)nc3ccccc32)cc1 | active
32 | O=C(O)CCCN1C(=O)c2cccc3cccc(c23)C1=O | inactive
33 | C[C@H](CO)N1C[C@H](C)[C@@H](CN(C)Cc2ccc(-c3ccccc3)cc2)Oc2ccc(NS(=O)(=O)c3cccs3)cc2C1=O | inactive
34 | COc1ccc(S(=O)(=O)N(C)C[C@@H]2Oc3ccc(NS(=O)(=O)c4cccs4)cc3C(=O)N([C@@H](C)CO)C[C@@H]2C)cc1 | inactive
35 | C[C@@H]1CCCCO[C@@H](CN(C)C(=O)NC2CCCCC2)[C@H](C)CN([C@@H](C)CO)C(=O)c2cc(NC(=O)Nc3ccccc3)ccc2O1 | inactive
36 | O=C(CN1CCOCC1)NCC[C@@H]1CC[C@@H](NC(=O)Cc2ccccn2)[C@H](CO)O1 | inactive
37 | COc1cccc(C#Cc2ccc3c(c2)O[C@@H](CN(C)S(=O)(=O)c2ccccc2F)[C@H](C)CN([C@@H](C)CO)S3(=O)=O)c1 | inactive
38 | Cc1ccc(S(=O)(=O)Nc2ccc3c(c2)C(=O)N([C@@H](C)CO)C[C@H](C)[C@H](CN(C)Cc2ccc(C(=O)O)cc2)OCCCC[C@@H](C)O3)cc1 | inactive
39 | C[C@@H]1CN([C@@H](C)CO)C(=O)c2cccc(NC(=O)Nc3ccc(C(F)(F)F)cc3)c2O[C@H]1CN(C)Cc1ccc2c(c1)OCO2 | active
40 | Cc1ccc(S(=O)(=O)Nc2ccc3c(c2)CC(=O)N([C@@H](C)CO)C[C@H](C)[C@@H](CN(C)Cc2ccc(-c4ccccc4)cc2)O3)cc1 | active
41 | COC(=O)CNC(=O)c1ccccc1 | inactive
42 | C[C@H](CO)N1C[C@H](C)[C@H](CN(C)S(=O)(=O)c2cn(C)cn2)Oc2c(NC(=O)c3cnccn3)cccc2C1=O | inactive
43 | C[C@H](CO)N1C[C@H](C)[C@@H](CN(C)CC2CCCCC2)OCCCC[C@H](C)Oc2ccc(NC(=O)Nc3ccc4c(c3)OCO4)cc2C1=O | inactive
44 | O=C1N[C@H](Cc2c[nH]c3ccccc23)COC(=O)[C@@H](Cc2ccc(F)cc2)CCC=CC[C@H]1CC(=O)N(CCO)Cc1ccccc1 | inactive
45 | CC(C)NC(=O)Nc1ccc2c(c1)C(=O)N([C@@H](C)CO)C[C@@H](C)[C@@H](CN(C)S(=O)(=O)c1ccc(F)cc1)O2 | inactive
46 | O=C1CN(S(=O)(=O)Cc2ccccc2)C[C@@H]2[C@@H](c3ccc(C#Cc4cccc(F)c4)cc3)[C@H](CO)N12 | active

Row | Compound | cytotoxicity call
47 | COc1ccc(S(=O)(=O)N(C)C[C@H]2Oc3ncc(C#CC4(O)CCCC4)cc3C(=O)N([C@H](C)CO)C[C@H]2C)cc1 | inactive
48 | C[C@@H]1CN([C@@H](C)CO)C(=O)CCCn2nncc2CO[C@H]1CN(C)C(=O)c1cc(-c2ccccc2)on1 | inactive
49 | C[C@H]1CN([C@@H](C)CO)C(=O)Cc2cc(NC(=O)Nc3ccc(C(F)(F)F)cc3)ccc2O[C@@H]1CN(C)C(=O)Nc1ccccc1 | inactive
50 | Cc1noc(C)c1S(=O)(=O)Nc1ccc2c(c1)CC(=O)N([C@@H](C)CO)C[C@@H](C)[C@@H](CN(C)S(=O)(=O)c1ccccc1)O2 | inactive
51 | COc1ccc2c3c(n(c2c1)C)[C@H](CO)N(CC1CCOCC1)C[C@]13CCN(CC1)C(=O)c1cnccn1 | inactive
52 | COc1ccc(S(=O)(=O)Nc2ccc3c(c2)C(=O)N([C@H](C)CO)C[C@H](C)[C@@H](CN(C)C(=O)NC(C)C)O3)cc1 | inactive
53 | C[C@@H]1CN([C@@H](C)CO)C(=O)c2cc(NC(=O)Nc3ccc(C(F)(F)F)cc3)ccc2O[C@H]1CN(C)Cc1ccc(C(=O)Nc2ccccc2N)cc1 | inactive
54 | CC(=O)N[C@H]1[C@H](Oc2nc3cc(C)ccc3o2)O[C@H](CO)[C@@H](O)[C@@H]1O | inactive
55 | C[C@H]1CN([C@@H](C)CO)C(=O)c2cccc(NC(=O)Nc3ccc(F)cc3)c2O[C@H]1CN(C)C(=O)Nc1cccc2ccccc12 | inactive
56 | C[C@@H]1CCCCO[C@H](CN(C)Cc2ccc(Cl)c(Cl)c2)[C@@H](C)CN([C@@H](C)CO)C(=O)c2cc(NS(=O)(=O)c3ccc(F)cc3)ccc2O1 | active
57 | Cc1cc(C)c(/N=c2\scc(C)n2Cc2ccccc2)c(C)c1 | inactive
58 | C[C@H]1CCCCO[C@@H](CN(C)C(=O)Cc2ccccc2)[C@@H](C)CN([C@@H](C)CO)C(=O)c2cc(NS(=O)(=O)c3cccs3)ccc2O1 | inactive
59 | Cc1ccc(S(=O)(=O)Nc2ccc3c(c2)C(=O)N([C@@H](C)CO)C[C@@H](C)[C@@H](CN(C)Cc2ccc(C(F)(F)F)cc2)OCCCC[C@@H](C)O3)cc1 | active
60 | C[C@@H]1CCCCO[C@@H](CN(C)Cc2ccccc2)[C@@H](C)CN([C@H](C)CO)C(=O)c2cc(NC(=O)Nc3ccc(C(F)(F)F)cc3)ccc2O1 | inactive
61 | CO[C@@H]1CN(C)C(=O)c2cc(NC(=O)CC(F)(F)F)ccc2OC[C@H](C)N(S(=O)(=O)c2cn(C)cn2)C[C@H]1C | inactive
62 | Cc1ccc(S(=O)(=O)N(C)C[C@H]2OCCCC[C@H](C)Oc3ccc(NS(=O)(=O)c4ccc(F)cc4)cc3C(=O)N([C@@H](C)CO)C[C@@H]2C)cc1 | inactive
63 | N=C1NC(=O)CS1 | inactive
64 | COc1ccc(NC(=O)Nc2cccc3c2O[C@H](CN(C)Cc2ccc(-c4ccccc4)cc2)[C@@H](C)CN([C@@H](C)CO)C3=O)cc1 | active
65 | C[C@H](CO)N1C[C@H](C)[C@@H](CN(C)Cc2ccc(-c3ccccc3)cc2)Oc2c(NC(=O)Nc3ccc(F)cc3)cccc2C1=O | inactive
66 | C[C@@H]1CN([C@H](C)CO)C(=O)CCCn2cc(nn2)CO[C@@H]1CN(C)S(=O)(=O)c1ccc2ccccc2c1 | inactive
67 | O=C(/C=C/c1ccc(CNc2ccc([C@H]3O[C@@H](CSc4ccncc4)C[C@H](c4ccccc4)O3)cc2)cc1)NO | active
